The source of these data is PubChem BioAssay.

The source made the active and inactive calls.

Experiment [1] relates to Plasmodium falciparum Sir2 (PF13_0152, Sir2A). Kind of experiment: Plasmodium falciparum Sir2A binding compounds – biochemical, small-molecule microarray, 635 nm fluorescence, primary screen (AID 1098).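 Also: score merges spot fluorescence intensity with its signal-to-noise ratio.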 As to conditions: fluorescence 635 nm, higher = more signal.
Experiment [2] can be described thus: probe aDKK1 binding to arrayed compounds – biochemical, biotinylated probe, 635/667 nm fluorescence, primary screen (AID 1099).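 Also: score merges 667nm spot fluorescence with signal to noise across triplicate slides; reference of the scale not given here.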 As to conditions: small-molecule microarray, higher = more signal.
The nature of experiment [3]: probe aCHRDL2 binding to arrayed compounds – biochemical, biotinylated probe, 635/667 nm fluorescence, primary screen (AID 1100). Particulars: small-molecule microarray, higher = more signal.
The nature of experiment [4]: change in splice reporter luminescence, either direction, cell-based, HEK293, spliceosome inhibition project, primary screen (AID 1101).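 Also: HEK293 cells carrying a splicing-competent luciferase reporter gene; test concentration not given here.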 Particulars: HEK293 splicing luciferase reporter, 24 h, higher = more signal, called active from +8 up or from −8 down.
Experiment [5] has as its target Fibroblast growth factor 10 (Homo sapiens) (UniProt O15520). Kind of experiment: compounds binding fibroblast growth factor 10 – biochemical, small-molecule microarray, 635 nm fluorescence, primary screen (AID 1102). As to conditions: FGF10 binding, fluorescence 635 nm, higher = more signal.
For experiment [6], the system named is glycogen synthase kinase-3 (GSK3A per assay name; protocol says GSK3B). Kind of experiment: compounds binding glycogen synthase kinase-3 – biochemical, small-molecule microarray, 635 nm fluorescence, GSK3A, primary screen (AID 1103). Also: the record names both GSK3A and GSK3B. Particulars: fluorescence 635 nm, higher = more signal.
Experiment [7] deals with Epidermal growth factor receptor (Homo sapiens) (UniProt P00533). Briefly: compounds binding epidermal growth factor receptor – biochemical, small-molecule microarray, 635 nm fluorescence, primary screen (AID 1104).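 Also: score merges 667 nm emission intensity with spot signal to noise over triplicate slides.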 Particulars: EGFR binding, higher = more signal.
Chain of Epidermal growth factor receptor (Homo sapiens) (P00533 whole entry, looked up): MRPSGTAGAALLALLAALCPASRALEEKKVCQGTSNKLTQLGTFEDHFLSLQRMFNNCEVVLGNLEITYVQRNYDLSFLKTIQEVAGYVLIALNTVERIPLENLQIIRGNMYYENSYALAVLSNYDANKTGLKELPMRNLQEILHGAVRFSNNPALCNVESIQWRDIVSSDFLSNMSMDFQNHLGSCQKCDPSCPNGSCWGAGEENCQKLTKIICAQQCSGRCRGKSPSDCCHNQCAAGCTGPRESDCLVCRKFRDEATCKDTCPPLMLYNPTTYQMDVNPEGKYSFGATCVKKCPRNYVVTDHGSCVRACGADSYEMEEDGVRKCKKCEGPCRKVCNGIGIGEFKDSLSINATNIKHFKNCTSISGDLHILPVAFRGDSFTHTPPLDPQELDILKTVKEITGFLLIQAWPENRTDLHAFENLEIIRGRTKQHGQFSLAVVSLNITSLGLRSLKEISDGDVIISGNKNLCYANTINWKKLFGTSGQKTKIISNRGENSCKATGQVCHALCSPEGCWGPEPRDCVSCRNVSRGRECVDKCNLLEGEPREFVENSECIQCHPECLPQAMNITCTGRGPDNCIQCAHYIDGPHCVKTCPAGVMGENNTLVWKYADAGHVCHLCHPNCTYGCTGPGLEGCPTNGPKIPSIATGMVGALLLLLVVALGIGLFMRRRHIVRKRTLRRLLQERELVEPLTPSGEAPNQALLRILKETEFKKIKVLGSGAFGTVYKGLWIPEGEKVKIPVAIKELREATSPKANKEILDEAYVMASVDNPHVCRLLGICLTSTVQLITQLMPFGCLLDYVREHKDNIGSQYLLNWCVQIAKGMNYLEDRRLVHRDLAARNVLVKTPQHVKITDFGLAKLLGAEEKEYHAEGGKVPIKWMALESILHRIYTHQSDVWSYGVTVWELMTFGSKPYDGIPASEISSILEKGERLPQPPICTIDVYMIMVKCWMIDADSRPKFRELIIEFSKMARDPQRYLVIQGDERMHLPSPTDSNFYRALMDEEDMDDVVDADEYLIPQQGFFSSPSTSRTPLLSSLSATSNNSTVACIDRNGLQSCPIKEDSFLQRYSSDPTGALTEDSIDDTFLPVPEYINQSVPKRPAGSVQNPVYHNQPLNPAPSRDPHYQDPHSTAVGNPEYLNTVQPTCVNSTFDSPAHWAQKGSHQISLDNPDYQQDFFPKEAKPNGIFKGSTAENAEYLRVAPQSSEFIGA
Experiment [8] concerns the target Follistatin-related protein 3 (Homo sapiens) (UniProt O95633). Briefly: compounds binding follistatin-related protein 3 – biochemical, small-molecule microarray, 635 nm fluorescence, primary screen (AID 1105).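 Also: score merges emission near 667 nm and signal to noise per printed spot across three slides.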 As to conditions: FSTL3 binding, higher = more signal.
In experiment [9] the target is Dickkopf-related protein 1 (Homo sapiens) (UniProt O94907). Briefly: small molecules binding DKK1 protein – biochemical, small-molecule microarray, 635 nm fluorescence scan, primary screen (AID 1106).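 Also: score merges emission near 667 nm with signal to noise over three replicate slides.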 As to conditions: higher = more signal.
Chain of Dickkopf-related protein 1 (Homo sapiens) (O94907 whole entry, looked up): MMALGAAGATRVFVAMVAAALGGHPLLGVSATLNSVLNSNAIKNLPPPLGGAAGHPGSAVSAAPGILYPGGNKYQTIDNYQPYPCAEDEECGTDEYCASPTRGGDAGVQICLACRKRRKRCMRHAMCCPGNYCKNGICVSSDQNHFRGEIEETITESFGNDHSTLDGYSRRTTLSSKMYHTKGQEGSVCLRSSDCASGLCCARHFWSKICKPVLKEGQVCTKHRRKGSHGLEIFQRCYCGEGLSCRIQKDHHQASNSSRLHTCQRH
Experiment [10] has as its system Inhibin beta A chain (activin A). Briefly: small molecules binding activin A – biochemical, small-molecule microarray, 635 nm fluorescence scan, primary screen (AID 1107).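 Also: mouse activin A protein probed at 4.33 µg/mL on printed slides; score merges bound-protein fluorescence near 667 nm with spot signal-to-noise.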 As to conditions: INHBA, higher = more signal.

Chain of Follistatin-related protein 3 (Homo sapiens) (O95633 whole entry, looked up): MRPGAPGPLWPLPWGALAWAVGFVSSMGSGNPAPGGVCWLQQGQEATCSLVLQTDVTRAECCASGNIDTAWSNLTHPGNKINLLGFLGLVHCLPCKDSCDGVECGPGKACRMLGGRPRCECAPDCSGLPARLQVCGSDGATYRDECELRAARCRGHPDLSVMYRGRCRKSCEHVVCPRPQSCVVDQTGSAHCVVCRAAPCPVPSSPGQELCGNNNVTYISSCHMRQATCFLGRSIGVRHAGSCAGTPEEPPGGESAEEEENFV
Chain of Fibroblast growth factor 10 (Homo sapiens) (O15520 whole entry, looked up): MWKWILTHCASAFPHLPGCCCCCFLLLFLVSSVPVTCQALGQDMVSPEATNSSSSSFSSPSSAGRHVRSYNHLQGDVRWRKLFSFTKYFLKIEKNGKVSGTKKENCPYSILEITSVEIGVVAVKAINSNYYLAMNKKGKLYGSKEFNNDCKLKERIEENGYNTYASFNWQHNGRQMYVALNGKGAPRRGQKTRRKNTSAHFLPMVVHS

`COC(=O)[C@@]1(Cc2ccccc2)[C@H]2c3cc(C(=O)N4CCCC4)n(Cc4ccc(O)c(OC)c4)c3C[C@H]2CN1C(=O)c1ccccc1`: the composite z-score is 0.117 in [1]; 0.611 in experiment [2]; 1.08 in [3]; 0.253 in [5]; 0.632 in experiment [6]; -0.527 in [7]. Further, the composite z-score is 0.202 in experiment [8], -0.817 in [9] and 0.939 in experiment [10]. In experiment [4], the z-score was -2.95 (inactive).
For `COc1ccc(NN2C(C(O)c3ccc(N(C)C)cc3)C=CC3C(=O)N(C4CCCCC4)C(=O)C32)cc1` (stereo not given), the composite z-score came to 1.01 in experiment [1]; 1.15 in [2]; 0.649 in [3]; 0.635 in experiment [5]; 1.3 in experiment [6]; 0.322 in experiment [7]. The composite z-score in experiment [8] is 0.659; in experiment [9] it was -0.28; in experiment [10] it was 0.814. Further, in experiment [4], the z-score was -0.438 (inactive).
As to `O=C(NCc1ccccc1)[C@@H]1c2ccccc2C(=O)N(C2Cc3ccccc3C2)[C@H]1c1ccc(CO)cc1`, the composite z-score in experiment [1] is 0.81; in experiment [2], 0.689; in experiment [3], 1.01; in experiment [5], 0.732; in experiment [6], 0.737; in experiment [7] it was -0.318. Besides, the figures for the composite z-score in experiment [8], in experiment [9] and in experiment [10] were 0.475, 0.0698 and 0.344, respectively. For the same compound, in experiment [4], the z-score was -0.0178 (inactive).
Take `CCOC(=O)C1=CC[C@@H](c2ccc(C(F)(F)F)cc2)N(S(=O)(=O)c2ccc(C)cc2)[C@H]1c1ccccc1`: the composite z-score was 0.544 in experiment [1]; 1 in [2]; 1.12 in [3]; 0.485 in experiment [5]; 1.31 in experiment [6]; -0.0946 in experiment [7]. Also, the composite z-score is 0.799 in experiment [8], -0.305 in experiment [9] and -0.0699 in [10]. Moreover, the z-score in experiment [4] is -2.54 (inactive).
As for `NC(=O)[C@@H]1[C@H]2C(=O)O[C@H](c3ccccc3)[C@H](c3ccccc3)N2[C@H](c2ccc(OCCO)cc2)[C@@]12C(=O)Nc1ccc(C#CC3=CCCCC3)cc12`, the composite z-score in experiment [1] was 1.36; in experiment [2], -0.134; in experiment [3] it was -0.233; in experiment [5], 1.21; in experiment [6], 1.32; in [7] it was 0.544. The composite z-score in experiment [8] turned out to be 0.588; in experiment [9] it was 0.372; in experiment [10] it was 0.357. Moreover, the z-score in [4] was -0.857 (inactive).
As for `OB1C=CCC(CCc2ccccc2)O1` (stereo not given), the composite z-score in experiment [1] was 1.57; in [2] it was -0.246; in experiment [3], 0.0796; in experiment [5], -0.184; in experiment [6] it was -0.428; in [7] it was 0.0835. Further, the composite z-score in experiment [8] is -0.544; in experiment [9] it was -0.191; in experiment [10], 1.67. The z-score in experiment [4] was -0.817 (inactive).
In the case of `NCCCCCNC(=O)[C@H]1C[C@H]2C(=O)N[C@@H](Cc3ccccc3)C(=O)N2[C@H]1c1cccc(OCCO)c1`, the composite z-score was 0.0864 in experiment [1]; 1.15 in experiment [2]; 0.942 in [3]; -0.0314 in experiment [5]; 0.213 in [6]; 0.0441 in [7]. Besides, the composite z-score came to 0.6 in experiment [8], 0.4 in experiment [9] and 1.34 in experiment [10]. Also, the z-score in experiment [4] was -0.365 (inactive).
`COCCOC(=O)N1C(=O)[C@@]2(c3ccccc31)[C@H](C(=O)N1CCc3cc(OC)c(OC)cc3C1)[C@H]1C(=O)O[C@H](c3ccccc3)[C@H](c3ccccc3)N1[C@@H]2c1ccc(O)cc1`: the composite z-score in experiment [1] was 1.38; in experiment [2], 0.0664; in [3] it was 0.299; in experiment [5], 0.375; in [6], 0.691; in [7] it was 0.431. In addition, the values for the composite z-score in experiment [8], in experiment [9] and in [10] were 0.671, 0.503 and 0.407, respectively. Moreover, in experiment [4], the z-score was 0.251 (inactive).
Consider `COC(=O)[C@@]1(Cc2ccc(F)cc2)[C@H]2c3cc(C(=O)N(C)C)n(Cc4ccc(C)o4)c3C[C@H]2CN1C(=O)c1ccccc1`, for which the composite z-score in experiment [1] was 1.29; in [2], 2.05; in [3] it was 0.495; in experiment [5] it was 0.152; in [6], 0.102; in experiment [7] it was -1.87. The composite z-score in experiment [8] was -1.13; in experiment [9], -1.39; in experiment [10] it was 1.07. The z-score in experiment [4] is -1.6 (inactive).
Turning to `COCCCNC(=O)[C@@]1(Cc2ccccc2)N=C(c2ccc(OCCCO)cc2)O[C@H]1c1ccccc1CN=[N+]=[N-]`, the composite z-score in experiment [1] is 0.47; in experiment [2], 1.09; in [3], 1.32; in [5], 0.807; in [6], 1.28; in [7], -0.105. In addition, the composite z-score was 0.859 in experiment [8], -0.172 in experiment [9] and 0.384 in experiment [10]. For the same compound, the z-score in experiment [4] is -0.469 (inactive).
Take `[N-]=[N+]=Nc1ccccc1C[C@]1(C(=O)NCC(O)CO)N=C(c2ccc(OCCCO)cc2)O[C@H]1c1ccccc1` (stereo not given in full): the composite z-score is 0.848 in experiment [1]; 0.603 in [2]; 0.965 in experiment [3]; 0.786 in experiment [5]; 0.544 in experiment [6]; -0.704 in [7]. The composite z-score in experiment [8] is -0.107; in [9], -0.735; in experiment [10], 0.537. In addition, the z-score in experiment [4] is -0.29 (inactive).
As to `C=CCNC(=O)[C@H]1[C@@H]2C(=O)O[C@@H](c3ccccc3)[C@@H](c3ccccc3)N2[C@@H](c2ccc(O)cc2)[C@]12C(=O)Nc1ccc(C#CCCO)cc12`, the composite z-score in experiment [1] was 0.526; in experiment [2], 0.0418; in experiment [3], 0.198; in experiment [5] it was -0.818; in [6], -0.572; in experiment [7], -0.326. For the same compound, the composite z-score in experiment [8] is -0.561; in experiment [9], 0.0898; in experiment [10] it was 0.629. In addition, the z-score in experiment [4] is 0.0704 (inactive).
On to `CN(C)CCCCCCNC(=O)[C@@H]1C[C@@H]2C(=O)N[C@@H](CCCC[N+](C)(C)C)C(=O)N2[C@@H]1c1ccc(O)cc1`, for which the composite z-score was 0.626 in experiment [1]; -0.0429 in [2]; -0.397 in experiment [3]; 0.421 in experiment [5]; 0.467 in experiment [6]; -0.144 in experiment [7]. Also, the composite z-score is 0.0663 in [8], 1.61 in experiment [9] and -0.181 in [10]. In experiment [4], the z-score is -0.0575 (inactive).
